Source: PubChem BioAssay (several laboratories)
A selection: hits, their analogues and other compounds. The true share with any hit is near 2.5%.
V-ATPase pHluor: regulators of yeast V-ATPase proton pumping, primary screen, pHLuorin cytosolic pH fluorescence; S. cerevisiae; response, % at 10 µM; 350,000 tested, 0.37% active; in the data active means response mostly above about 7.3%, no sharp cut-off; inactive means mostly below about 5.4%; further: actives read high
AI-2 QS mod: Vibrio harveyi AI-2 quorum sensing modulators, primary screen, JMH597 strain, luminescence/OD600 ratio. Vibrio harveyi JMH597 AI-2 luminescence/OD600 ratio, 9 h; stronger effect = lower value; strain lacks LuxN and CqsS sensors; 0 = neutral-control median. activity change, % at 7.5 µM. 300,000 tested, 0.4% active. AID 2094, 2009; in the data active means activity change below about -75%, passing the limit was not always enough;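 further: luminescence divided by OD600 gain over 9 h not by final OD600 alone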
Mot1-301 SUMO: yeast Mot1-301 growth rescue at high temperature, primary screen, SUMOylation pathway inhibitor project, S. cerevisiae, ATP luminescence, 38.5C | S. cerevisiae Mot1-301 growth rescue; percent above DMSO median, 100 means doubled | growth rescue, % at 18.8 µM | 320,000 tested, 1% active;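 active means every valid replicate shows activation above 250% relative to neutral control wells; inactive means the rest, any valid replicate at or below 250%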
Efflux pump mplx: inhibitors of Candida efflux pumps in yeast, primary screen, S. cerevisiae, Nile Red, multiplex. S. cerevisiae Candida pump triplex. inhibition, % at 10 µM. 330,000 tested, 0.44% active. AID 485275, 2010;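 active means plate passing quality check with inhibition over a set limit, or well fluorescence over plate mean plus 4 SD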;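 further: Nile Red retained in pooled yeast measured as flow cytometry median fluorescence; higher means more Nile Red kept so more efflux inhibition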
ATG4B inh: ATG4B protease inhibitors, primary screen, biochemical, fluorescence, uHTS | Cysteine protease ATG4B (Homo sapiens), Q9Y4P1 | ATG4B cleavage of LC3-PLA2, NBD-HPC fluorescence, 1 h | inhibition, % at 8.33 µM | 340,000 tested, 0.51% active | AID 504462, 2011; in the data active means inhibition above about 40%
Target sequence (Q9Y4P1 whole entry, looked up): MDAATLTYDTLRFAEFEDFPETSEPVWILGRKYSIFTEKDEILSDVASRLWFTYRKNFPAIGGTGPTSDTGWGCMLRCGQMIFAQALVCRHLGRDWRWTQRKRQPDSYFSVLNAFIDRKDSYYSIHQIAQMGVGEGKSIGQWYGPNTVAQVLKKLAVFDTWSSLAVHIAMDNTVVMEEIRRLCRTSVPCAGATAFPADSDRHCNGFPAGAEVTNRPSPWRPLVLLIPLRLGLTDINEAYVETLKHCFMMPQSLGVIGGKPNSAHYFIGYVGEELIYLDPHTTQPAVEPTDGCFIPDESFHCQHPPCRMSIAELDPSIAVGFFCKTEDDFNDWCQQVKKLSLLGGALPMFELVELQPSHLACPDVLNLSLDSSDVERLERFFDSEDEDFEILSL
Of the large screens only hits and unclear results are named; the others gave an inactive call.

COc1ccc(C)cc1NS(=O)(=O)c1ccc(Cl)nc1	none (no result: AI-2 QS mod)
Cc1ccc2nc(-c3ccc(NS(=O)(=O)c4c(C)n(C)c(=O)n(C)c4=O)cc3)sc2c1	Mot1-301 SUMO 323
O=C(COC(=O)c1cc([N+](=O)[O-])ccc1N1CCCC1)Nc1ccccc1OC(F)F	none (no result: AI-2 QS mod, Mot1-301 SUMO, Efflux pump mplx)
CCCC(=O)NC(c1ccc(C(C)C)cc1)c1ccc2cccnc2c1O (stereo not given)	none
COC(=O)CCC/C=C1\SC[C@@H](NC(=O)c2ccccc2)C1NC(C)=O (stereo not given in full)	none (no result: V-ATPase pHluor)
COc1ccc(C2c3[nH]c4ccccc4c3C[C@H]3C(=O)N(c4ccccc4C(=O)N4CCC(C(=O)O)CC4)C(=O)N23)cc1 (stereo not given in full)	Mot1-301 SUMO 342
CC1Cc2nc(SCC(=O)N3CCCc4ccccc43)n(C)c(=O)c2S1 (stereo not given)	none
O=C(/C(=C/c1ccc(Cl)cc1)c1nc2ccccc2[nH]1)c1cccs1	Mot1-301 SUMO 520.6
CCOc1c(Cl)cc(CNCC(C)C)cc1Cl	V-ATPase pHluor 19.8
Cc1ccc(CNc2ccc(CNc3ncn[nH]3)cc2)cc1	none
O=c1[nH]cc(F)c(=O)[nH]1	AI-2 QS mod -87.6
O=C(Nc1ccc(Cl)cc1)Nc1cc(S(=O)(=O)N2CCOCC2)ccc1N1CCCC1	none
COC(=O)C1CCN(C(=O)CSc2nnc(-c3ccncc3)o2)CC1	Mot1-301 SUMO 312
COc1cc(OC)cc(-c2c(C#Cc3ccsc3)c3cc(-c4ccc5c(c4)OCCO5)ccc3n2C)c1	none (no result: AI-2 QS mod)
COc1ccc2c(c1)c(=O)c(C(=O)O)c(-c1ccc3c(c1)OCO3)n2C	none
O=C(OCC(=O)N1CCCC1=O)c1ccc(Cl)cc1[N+](=O)[O-]	AI-2 QS mod -81
COc1ccc(/C=C/c2nnc(NC(=O)COc3ccc(C)cc3)s2)cc1	none
Cc1ccc(CSc2nc3ccncc3[nH]2)cc1	AI-2 QS mod -77
CCOC(=O)C1(Cc2ccccc2C)CCCN(C(=O)CCc2cccnc2)C1 (stereo not given)	Mot1-301 SUMO 782
Cc1cc(NC(=O)c2cc(-c3ccc(OC(C)C)cc3)nc3ccccc23)no1	Mot1-301 SUMO 312
CCN(CC(=O)Nc1ccc(OC)cc1)C(=O)c1ccc(N2CCCC2=O)cc1	none (no result: AI-2 QS mod)
Cc1ccc(S(=O)(=O)CC(=O)c2ccccc2)cc1	AI-2 QS mod -79
COc1cc(C(=O)Nc2nnc(CC(C)C)s2)c([N+](=O)[O-])cc1OC	none
CCc1nc(N(CC)CC)c2oc3ccccc3c2n1	none
O=C(Nc1ccc(Cl)cc1)Nc1csc([N+](=O)[O-])c1	AI-2 QS mod -82.8
O=C(Nc1ccccc1)Nc1ccc(Cl)c([N+](=O)[O-])c1	AI-2 QS mod -102.0
O=C1C2C3C=CC(CO)(O3)C2C(=O)N1c1ccc(-c2ccccc2)cc1 (stereo not given)	Mot1-301 SUMO 324.4, Efflux pump mplx 1.7 (no result: V-ATPase pHluor, ATG4B inh)
Cc1cn([C@H]2C[C@H](O)[C@@H](CCC(=O)NCCN3CCCCC3)O2)c(=O)[nH]c1=O	none (no result: AI-2 QS mod, Mot1-301 SUMO)
O=C(N/N=C/c1c[nH]c2ccccc12)c1cc(-c2ccc3ccccc3c2)n[nH]1	AI-2 QS mod -78.7
O=c1oc(-c2ccccc2Cl)nc2ccsc12	AI-2 QS mod -83 (no result: Mot1-301 SUMO)
COCCNC(=O)COc1ccc(Oc2ccccc2)cc1	none
O=C(OCc1nnc(-c2ccccc2)o1)c1ccc(Br)o1	none
CN(C)C(=O)c1ccc(NC(=O)COC(=O)C2(c3ccccc3)CCCC2)cc1	none (no result: AI-2 QS mod)
CSc1cccc(NC(=S)N(CCN(C)C)C(C)c2ccccn2)c1 (stereo not given)	none
O=C(O)COc1ccccc1/C=N/NC(=O)CSc1nnc(SCc2ccccc2)s1	none
CCCc1cc(=O)oc2cc(C)cc(OCC(=O)N3CCC(C(=O)O)CC3)c12	none
O=C(COC(=O)c1ccccc1C(=O)c1ccccc1)NCc1ccc(F)cc1	Mot1-301 SUMO 336.8
CCCCCc1ccc(-c2ccc(/C=C/C(=O)O)cc2)nc1	AI-2 QS mod -89
COc1cc(/C=C(\C#N)c2nc3ccccc3[nH]2)cc(Br)c1OCc1ccccc1	Mot1-301 SUMO 486.9
Cn1c(C(=O)O)c(CC(=O)N2CCC(Cc3ccccc3)CC2)c2ccccc21	Mot1-301 SUMO 893
Cc1ccccc1C(=O)Nc1ccc(S(=O)(=O)N2CCCC2)cc1	none
